Screens from PubChem BioAssay.
Hits are enriched below; roughly 3.1% of the tested compounds scored in any of these assays.
PNC inhibitor – High Content Assay for Compounds that inhibit the Assembly of the Perinucleolar Compartment; 140,000 compounds, 3.1% hits; activity change (PNC), negative = inhibition, % at 10 µM; AID 2417, 2010; PC3M PTB-GFP, PNC prevalence imaging, 16 h; hits give low values;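 active = readout at or below -70, meaning at least 70% loss of cells showing the perinucleolar compartment, a nuclear body marking cancer cells; inconclusive = readout between -30 and a set limit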;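 note: plate controls were DMSO wells for no effect and camptothecin positive control wells for full effect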
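PC3M cells stably expressing PTB-GFP, 750–1000 cells/well, treated 16 h at 37 °C with compound (23 nl of library stock), in duplicate. After paraformaldehyde fixation and Hoechst stain, imaged at 20x; PNC prevalence scored by image analysis.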
15-hLO-2 inh – qHTS Assay for Inhibitors of 15-hLO-2 (15-human lipoxygenase 2); Polyunsaturated fatty acid lipoxygenase ALOX15B (Homo sapiens), O15296; purified 15hLO-2, xylenol orange hydroperoxide absorbance; Potency, µM (highest dose often 57.1 µM), inactives show at the top dose activity change, negative = inhibition, most hits filed as inhibitors; 110,000 compounds, 0.56% hits; AID 881, 2007; note: potency is the fitted concentration of half-maximal effect; nearly all actives have a fitted effect of over 60% in size
Target sequence (O15296 whole entry, looked up): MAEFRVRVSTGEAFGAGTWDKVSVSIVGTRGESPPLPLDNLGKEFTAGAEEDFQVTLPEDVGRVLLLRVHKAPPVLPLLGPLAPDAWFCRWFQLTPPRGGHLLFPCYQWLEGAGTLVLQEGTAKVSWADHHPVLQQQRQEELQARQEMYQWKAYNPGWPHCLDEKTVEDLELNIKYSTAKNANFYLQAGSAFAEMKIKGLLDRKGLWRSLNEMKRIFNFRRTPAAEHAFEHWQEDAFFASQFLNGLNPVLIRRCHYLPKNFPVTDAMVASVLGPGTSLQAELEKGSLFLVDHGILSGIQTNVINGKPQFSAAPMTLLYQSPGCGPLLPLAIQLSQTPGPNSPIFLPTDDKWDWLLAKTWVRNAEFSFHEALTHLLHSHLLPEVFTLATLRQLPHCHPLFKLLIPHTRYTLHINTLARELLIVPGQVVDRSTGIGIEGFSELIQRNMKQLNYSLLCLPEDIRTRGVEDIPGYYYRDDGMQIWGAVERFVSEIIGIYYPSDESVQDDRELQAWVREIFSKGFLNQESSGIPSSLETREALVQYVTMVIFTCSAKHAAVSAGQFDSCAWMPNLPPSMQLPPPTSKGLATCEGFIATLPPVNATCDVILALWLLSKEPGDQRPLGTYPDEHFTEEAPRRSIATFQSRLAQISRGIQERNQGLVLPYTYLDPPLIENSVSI
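Enzyme 50 nM, AA 45 uM, 25 mM Hepes pH 7.5 + 0.01% Triton X-100; cpd preinc 15 min RT, rxn 90 min RT; stop/detect with 200 uM XO + 300 uM Fe(II) in 50 mM H2SO4, 30 min; A573/A405.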
12-hLO inh – qHTS Assay for Inhibitors of 12-hLO (12-human lipoxygenase) | Potency, µM (titrated, usually from 57.1 µM), without a hit: top-dose activity change, negative = inhibition, usual class: inhibitors | purified 12-hLO, xylenol orange hydroperoxide absorbance | 150,000 compounds, 0.12% hits | Polyunsaturated fatty acid lipoxygenase ALOX12 (Homo sapiens), P18054; note: potency is the fitted concentration of half-maximal effect; nearly all actives have a fitted effect of over 55% in size
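Lipoxygenase turnover measured by absorbance at 573 and 405 nm after Fe-XO development. Human 12hLO 150 nM, arachidonate 40 uM, pH 7.0 Hepes buffer with detergent; 15 min compound preincubation, 30 min reaction.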
Numbers without * were called inactive; ? = inconclusive; / = not tested or not shown; [ ] = remark or other dose. Unless noted, calls come from the whole dose curve; as a rule, active = well fitted curve in the direction sought with a large enough effect; inconclusive = small, poorly fitted or top-dose-only effect, or another doubt; inactive = no such curve, though single readings can be large; an effect the other way counts as inactive or inconclusive. Unless noted, % is set by controls: 0 for no effect and ±100 for the full control effect.

SMILES	PNC inhibitor	15-hLO-2 inh	12-hLO inh
COc1ccc(C(=O)N2CCC3(CC2)CN(c2ccc(-c4ccccc4)cc2)C3)cc1	/	-3%	-1%
Cc1ccc(-c2nnc(-n3nc(C)cc3C)c3ccccc23)cc1	-9	/	-4%
O=C(NC1CCCCC1)c1cc(Cl)nc2ccccc12	?	/	-1%
O=C(CCc1ccccc1)N1CCN(c2ccccn2)CC1	-23	/	-1%
C[C@@]12CC(=O)[C@@H]3[C@@H](CCC4=CC(=O)CC[C@]43C)[C@@H]1CC=C2CC(=O)O	/	1%[11.4 µM]	-7%[11.4 µM]
O=C(Oc1ccccc1)N1CCC2(CCCN(c3ccc(-c4ccccc4)cc3)C2)CC1	/	-4%	-9%
CCc1ccc(N2CSC3=C(C#N)C(c4cccs4)CC(=O)N3C2)cc1 (centres undefined)	-20	20µM*	?
CC(=O)c1ccc(N2C(=O)[C@@H]3C(C(=O)CCN4C(=O)c5ccccc5C4=O)=NN[C@@H]3C2=O)cc1	-108*	/	-2%
CC(C)Cc1csc(NC(=O)c2ccc(Cl)cc2)c1C(=O)O	-9	/	-7%
Cc1cccc2cc(CN(CCN(C)C)C(=S)Nc3ccccc3)c(=O)[nH]c12	-99*	/	-3%
N#CC1=C(N)OC2=C(CCc3ccccc32)C1c1ccccc1 (centres undefined)	-83*	/	1%
CC(=O)Oc1ccc2c(c1)CCC1C2CC[C@@]2(C)C1CC(OC(C)=O)C2OC(C)=O (some centres undefined)	/	2%	-4%
C=CCN=c1scc(-c2ccccc2)n1/N=C/c1ccccn1	-106*	/	-1%
COc1cc(-c2[o+]c3cc(O)cc(O)c3cc2O)cc(O)c1O	/	-9%[11.4 µM]	-18%[11.4 µM]
COC(=O)c1ccc(-n2c(C)nc(=O)c(-c3ccccc3)c2C)cc1	-12	6%	-6%
CCOC(=O)C1Cn2c(nc3c(c2=O)C2(CCCC2)Cc2ccccc2-3)S1 (centres undefined)	-103*	6%	-9%
CC(=O)c1c(N2CCOCC2)nc(=S)n(-c2ccccc2)c1C	?	1%	9%
Cn1cc(-c2nc3cnc(Oc4cccc(Cl)c4)nc3n(CCC#N)c2=O)c2ccccc21	/	3%	3%
Fc1cccc(-n2ncc(-c3nnnn3-c3ccccc3)c2C(F)(F)F)c1	-84*	/	5%
CC1Cc2cc(-c3csc(NC(=O)Cc4cccs4)n3)ccc2N1S(C)(=O)=O (centres undefined)	-125*	3%	0%
CC1CCCN(C(=O)C2CCN(CC3CC=CCC3)CC2)C1 (centres undefined)	-100*	-4%	-6%
COC(=O)C1=C(C(=O)OC)[C@@H]2N(Cc3ccccc3)c3ccccc3[C@@]23C[C@@H](C(=O)OC)N(S(=O)(=O)c2ccc(Br)cc2)C3=N1	/	/	5%[11.4 µM]
O=C1CC(c2nc3ccccc3[nH]2)CN1c1ccccc1 (centres undefined)	29	0%	6%
O=C(O)CC[P+](c1ccccc1)(c1ccccc1)c1ccccc1	/	3%[11.4 µM]	7%[11.4 µM]
COC(=O)c1ccc2nc(C)cc(Nc3ccc(N(C)C)cc3)c2c1	-119*	/	-1%
SMILES	PNC inhibitor	15-hLO-2 inh	12-hLO inh
CN1CCN(S(=O)(=O)c2ccc3c4c(cccc24)C(=O)N3)CC1	-91*	2%	1%
COc1ccc(NC(=O)Nc2cc(C)ccc2OC)cc1	-82*	1%[2.29 µM]	1%
Cc1ccc(S(=O)(=O)N/N=C\c2cccnc2)cc1	-88*	-11%	-3%
Cc1nc2c(=O)[nH]c(=S)n(C)c2nc1C	-114*	/	-7%
COC(=O)N1CCC2(CCN(C(=O)Nc3cccc(F)c3)CC2)CC1	/	-5%	-1%
O=C1CCCC2=C1C1(CCCCC1)N=C(Nc1nc3ccccc3s1)N2	31	-2%	-1%
Cc1ccc(Cn2ncc(Cl)c(Cl)c2=O)cc1	-105*	/	-2%
COc1ccc(NC(=O)CSc2nnc(-c3ccccc3C)n2N)cc1	-13	-7%	-4%
Nn1c(SC/C=C/c2ccccc2)nnc1-c1ccncc1	-1	0%	-1%
COc1ccc(CCNc2oc(-c3ccc(C)cc3)nc2C#N)cc1OC	-108*	-8%	-5%
COc1ccc(O)c(C2=Nc3ccccc3N=C(c3ccco3)C2)c1	2	-4%	-1%
CC(=O)Nc1ccc(NC(=O)CN2CCN(c3cccc(C(F)(F)F)c3)CC2)cc1	?	21%	1%
C[C@@]12C=Cc3occc3C1CC[C@@]13C[C@@H](CCC12)[C@@](O)(CO)C3 (some centres undefined)	/	3%[0.0915 µM]	-5%[0.00818 µM]
Cc1cccc(CNc2ncncc2-c2cccc(C#N)c2)c1	/	17%	-3%
Cc1cccc(Oc2cc([N+](=O)[O-])cc3c2C(=O)Nc2ccccc2O3)c1	-83*	/	-7%
CN1CCCC[C@@H]1CCN1CCCCC1	/	1%[11.4 µM]	-1%[11.4 µM]
